# From paper PMC4336329 (PLoS ONE, 2015)
# About 14,000 (4.5%) of roughly 310,000 compounds showed an effect of 50% or more. Effects have a minus sign here. The entries come from a sample that favours strong results as a whole.
# Molecular target: human ether-à-go-go-related gene (hERG) potassium channel (human, UniProt Q12809)
# Assay: primary screen, population patch clamp on CHO cells stably expressing hERG; higher = less effect of the substance
# 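Further: peak tail current of the secondary pulse compared with the same well before compound.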
# Chain of human ether-à-go-go-related gene (hERG) potassium channel (Q12809 whole entry, looked up): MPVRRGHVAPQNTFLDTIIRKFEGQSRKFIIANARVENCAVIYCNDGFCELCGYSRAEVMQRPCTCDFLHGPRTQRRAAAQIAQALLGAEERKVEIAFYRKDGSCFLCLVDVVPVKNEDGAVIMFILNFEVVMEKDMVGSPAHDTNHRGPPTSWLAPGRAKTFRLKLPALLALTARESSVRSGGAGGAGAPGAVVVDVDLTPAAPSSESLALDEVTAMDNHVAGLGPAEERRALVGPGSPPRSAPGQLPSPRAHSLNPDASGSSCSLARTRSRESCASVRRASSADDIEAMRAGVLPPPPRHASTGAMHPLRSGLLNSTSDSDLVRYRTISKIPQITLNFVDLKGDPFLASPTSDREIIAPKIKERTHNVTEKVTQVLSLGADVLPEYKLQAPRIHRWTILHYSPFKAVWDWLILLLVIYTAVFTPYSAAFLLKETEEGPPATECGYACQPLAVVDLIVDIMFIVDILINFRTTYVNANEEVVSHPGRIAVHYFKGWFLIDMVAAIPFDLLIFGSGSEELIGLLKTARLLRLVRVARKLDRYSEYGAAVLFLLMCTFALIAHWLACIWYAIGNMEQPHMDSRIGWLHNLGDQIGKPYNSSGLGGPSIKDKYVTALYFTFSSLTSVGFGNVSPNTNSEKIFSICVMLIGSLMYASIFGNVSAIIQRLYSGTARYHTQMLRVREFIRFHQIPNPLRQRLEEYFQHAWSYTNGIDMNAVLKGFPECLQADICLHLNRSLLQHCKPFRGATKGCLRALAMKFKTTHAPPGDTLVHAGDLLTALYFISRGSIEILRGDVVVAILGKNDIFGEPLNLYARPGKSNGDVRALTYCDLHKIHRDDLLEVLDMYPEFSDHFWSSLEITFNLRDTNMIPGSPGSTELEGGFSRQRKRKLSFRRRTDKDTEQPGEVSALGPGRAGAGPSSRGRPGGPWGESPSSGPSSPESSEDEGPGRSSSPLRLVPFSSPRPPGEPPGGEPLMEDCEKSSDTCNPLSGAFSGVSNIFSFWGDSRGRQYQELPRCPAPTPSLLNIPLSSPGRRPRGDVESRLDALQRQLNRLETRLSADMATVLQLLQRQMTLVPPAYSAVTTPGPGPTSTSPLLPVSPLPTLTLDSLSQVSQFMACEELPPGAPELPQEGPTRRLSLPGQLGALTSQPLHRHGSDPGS
row,Structure (SMILES),"hERG current change (%, negative = inhibition) at 10uM"
1,Cc1cc(N/N=C/c2c(O)ccc3ccccc23)nc(-c2ccccc2O)n1,-3.98%
2,Cc1cccc(C)c1OCc1cc(C(=O)N2CCN(C3CCCC3)CC2)no1,-67.9%
3,Cc1ccc2c(c1)C1CN(C)CCC1N2S(=O)(=O)c1ccc(C(C)C)cc1 (centres unmarked),-73.4%
4,COc1cc(C(=S)N2CCCC2)ccc1O,18.6%
5,Cc1ccc(S(=O)(=O)N2CCOCC2)cc1C(=O)NCc1ccccn1,-0.76%
6,CCOC(=O)C1CCCN(CCC(=O)Nc2ccc3c(c2)CCC3)C1 (centres unmarked),-50.4%
7,O=C(CSC1CS(=O)(=O)c2cc([N+](=O)[O-])ccc21)NNC(=O)c1ccccc1 (centres unmarked),-20.7%
8,COc1ccc2c(c1)C(=O)N(Cc1ccccc1)C(=O)C2(C)C,6.19%
9,O=C(CCCOC(=O)c1ccc(O)cc1O)c1ccc(F)cc1,-11.6%
10,COc1ccc(CC(=O)OC2CCCN(C)C2)cc1.Cl (centres unmarked),19.3%
11,CCOC(=O)c1[nH]c(C)c(C(=O)OCC(=O)N2c3ccccc3CC2C)c1C (centres unmarked),-0.0968%
12,CC(=O)Nc1ccc(CN2CCN(CCc3ccccc3)C(CCO)C2)cc1 (centres unmarked),-51.8%
13,Cc1ccc(C(CC(=O)N2CCCCC2)c2ccccc2)c(O)c1C (centres unmarked),-22.1%
14,COc1cc(/C=C(/NC(=O)c2ccccc2)C(=O)N2CCOCC2)c([N+](=O)[O-])cc1OC,-3.92%
15,O=C(c1ccco1)N1CCN(c2ncnc3c2cnn3-c2ccccc2)CC1,-64.5%
16,O=C(N/N=C/c1ccco1)c1ccc(OCc2ccccc2)cc1,10.9%
17,FC(F)(F)c1ccc(N2CCN(c3ncnc4c3nnn4Cc3ccccc3)CC2)nc1,-2.11%
18,CC(c1ccccc1)N(CCC(c1ccccc1)C1CCOC(C)(C)C1)C(=O)c1ccco1 (centres unmarked),-22.2%
19,OCCC#Cc1ccc(CN2CCN(Cc3ccsc3)C(CCO)C2)cc1 (centres unmarked),-4.59%
20,O=C(NCCNc1ccc(Cl)cc1[N+](=O)[O-])c1ccccc1F,3.81%
21,COCCn1c(=NC(=O)CSCC(=O)N2CCOCC2)sc2cc(C)ccc21,-14.8%
22,C/C(=C\c1ccccc1)CN1CCN(Cc2ccc(C)o2)C(CCO)C1 (centres unmarked),-13.4%
23,Cc1ccc(C(=O)NCC2CCCO2)o1 (centres unmarked),7.49%

row,Structure (SMILES),"hERG current change (%, negative = inhibition) at 10uM"
1,O=C(c1ccc(Cl)s1)N1CCCC(N2CCN(c3ccc(F)cc3)CC2)C1 (centres unmarked),-70.1%
2,COc1ccc(NC(=O)c2ccc3ncsc3c2)c2ccccc12,4.56%
3,CN1CCN(Cc2cc(C(C)(C)C)c(O)c(C(C)(C)C)c2)CC1,-15.1%
4,CCOCCn1c(CN2CCN(C(=O)c3ccco3)CC2)nc2c1c(=O)n(C)c(=O)n2C,-3.37%
5,O=C(CCl)Nc1cccc(S(=O)(=O)NC2=NCCC2)c1,-0.632%
6,Nc1ncc([N+](=O)[O-])s1,19.6%
7,CC(C)(C)NC(=O)c1cc(-c2ccccc2)n[nH]1,11.5%
8,CCN1CCN(S(=O)(=O)c2ccc(Cl)c(C(=O)Nc3ccc(OC(F)F)cc3)c2)CC1,-70.4%
9,CCN1C(=O)C(CC(=O)Nc2ccc(F)cc2)N(CCc2ccc(OC)cc2)C1=S (centres unmarked),-0.637%
10,CC(=O)Nc1ccc(NC(=O)C2CCCN(c3nnc(-n4cccc4)s3)C2)cc1 (centres unmarked),7.44%
11,CCCCc1nc2ccccc2c(C(=O)O)c1C,7.29%
12,CCCCOC(=O)NS(=O)(=O)c1sc(CC(C)C)cc1-c1ccc(Cn2c(CC)nc3c(C)cc(C)nc32)cc1,5.9%
13,Cl.OC(CN1CC=C(/C=C/c2ccc(Br)cc2)CC1)c1ccccc1 (centres unmarked),-2.33%
14,CC(Sc1nc(-c2ccccc2)cc(C(F)(F)F)n1)C(=O)NCc1ccco1 (centres unmarked),10.2%
15,O=C(c1ccc(Br)o1)N1CCN(c2ncccn2)CC1,0.956%
16,CCCN(CC(=O)Nc1ccccc1OC)C(=O)c1cc(-c2cccs2)nn1-c1ccccc1,-9.02%
17,Cc1ccc(C(=O)NCCN2C3=NC[C@H](C)N3C[C@H]2Cc2ccc(O)cc2)cc1Br,-8.85%
18,OCCC1CN(C2CCN(c3ccccc3)CC2)CCN1Cc1ccc(F)c(F)c1 (centres unmarked),-71.2%
19,CC(C)c1ccc2oc(=O)cc(CN3CCN(Cc4ccccc4)CC3)c2c1,17.5%
20,Nn1c(SCc2ccccc2)nnc1C1CCCCC1,7.68%
21,CCOc1cc(N2CCOCC2)c(OCC)cc1NC(=O)CN1C(=O)NC2(CCCCCCC2)C1=O,-63%
22,CCOc1ccc(-c2nc(C)sc2CC(=O)O)cc1,11%
23,COCCN1CCN(C(=O)C2CCC(=O)N(Cc3ccccc3OC)C2)CC1 (centres unmarked),8.85%

row,Structure (SMILES),"hERG current change (%, negative = inhibition) at 10uM"
1,CSc1ccc(/C=N/n2c(C3CCCCC3)n[nH]c2=S)cc1,21.9%
2,COc1ccc(CN2CCC(C(=O)c3ccc(Cl)cc3)CC2)cc1,-78.7%
3,Cc1nc2c(o1)CCc1ccccc1C2N1CCN(C)CC1.O=C(O)/C=C/C(=O)O (centres unmarked),-5.58%
4,Cn1nc(C(=O)Nc2ccc(Cl)c(S(=O)(=O)N3CCOCC3)c2)c2ccccc2c1=O,-9.05%
5,CCN(CC)S(=O)(=O)c1cccc(C(=O)Nc2nncs2)c1,1.66%
6,O=Cc1cn(CCC(=O)O)nc1-c1cccc(Br)c1,24.2%
7,CCOc1ccc(NC(=O)CN2C(=O)COc3ccc(Cl)cc32)cc1,0.412%
8,COCCn1c(SCC(=O)Nc2ccc(F)cc2F)nc2c([nH]c3ccccc32)c1=O,8.08%
9,Cc1ccc(C(=O)N/C(=C\c2ccco2)C(=O)NCCN2CCOCC2)cc1C,-3.01%
10,CCOC(=O)N1CCN(C(=O)c2ccc3nc(N4CCCCC4)sc3c2)CC1,-15.7%
11,O=C(Nc1ccccn1)c1cc(-c2cccc(Cl)c2)nc2ccccc12,13.3%
12,CCOC(=O)C1CCN(C(=O)c2ccc(NC(=O)C3CCCO3)cc2)CC1 (centres unmarked),-9.35%
13,O=C(/C=C/c1ccccc1)Nc1sc2c(c1C(=O)O)CCC2,5.92%
14,Cc1ccc(S(=O)(=O)N2CCCC2)cc1C(=O)NCc1ccccc1CN1CCCC1,-52.3%
15,CCc1cc2cccc(C)c2nc1SCC(=O)N1CCN(C(=O)c2ccco2)CC1,-54.4%
16,O=C(c1ccc(Cl)cc1)c1cc([N+](=O)[O-])ccc1N1CCOCC1,-32.4%
17,CSc1ccccc1C(=O)C1CCCN(Cc2ccn[nH]2)C1 (centres unmarked),-8.34%
18,CCCCOc1ccc(C(=O)NCC(=O)N2CCN(Cc3ccc4c(c3)OCO4)CC2)cc1,-42.4%
19,O=C(NCc1ccc2c(c1)OCO2)c1nn(-c2ccccc2)c(=O)c2ccccc12,-35.1%
20,Cc1cccc(NC(=O)c2ccccc2NC(=O)C(C)(C)C)n1,-0.982%
21,CCOC(=O)CSc1nc2c(sc3ccc([N+](=O)[O-])cc32)c(=O)n1Cc1ccco1,-32.4%
22,Cc1cccc(C)c1NC(=S)N(CCN(C)C)C(C)c1cccnc1 (centres unmarked),-9.34%
23,C=CCN(c1ccccc1C(=O)NCC(=O)O)S(=O)(=O)c1ccccc1C,24.7%

row,Structure (SMILES),"hERG current change (%, negative = inhibition) at 10uM"
1,Cc1ncoc1C(=O)N1CCCC(N2CCN(c3cccc(C(F)(F)F)c3)CC2)C1 (centres unmarked),-35.7%
2,Cc1nnc(SCC(=O)Nc2nsc(-c3ccc(Cl)cc3)n2)s1,0.522%
3,OCCC1CN(Cc2cccc(-c3ccco3)c2)CCN1Cc1ccsc1 (centres unmarked),-71.6%
4,O=C(Nc1c2c(nn1-c1ccccc1)CS(=O)(=O)C2)C1CCCC1,-0.437%
5,COc1ccc(NC(=O)N2CCC(C(=O)c3ccc(F)cc3)CC2)cc1,-18.6%
6,CN(CCCNC(=O)CSc1cc(=O)n(C)c2cc(Cl)ccc12)Cc1ccccc1,-63.5%
7,O=C(NNS(=O)(=O)c1ccccc1)c1cc2cc3ccccc3nc2s1,-10.4%
8,COc1ccc2c(c1)CC/C(=C/c1ccccn1)C2=O,3.19%
9,CCOC(=O)C1CCCN(C(=O)c2cc3c(-c4cccc(OC)c4)nn(C)c3s2)C1 (centres unmarked),-60.7%
10,CC(=O)c1ccc(Nc2ncnc3c2oc2ccccc23)cc1,7.05%
11,CCn1c(=O)c(=O)n(CC)c2cc(S(=O)(=O)Nc3ccc(C)cc3)ccc21,7.02%
12,Fc1ccc(N2CCN(Cc3cc4c(cc3Br)OCO4)CC2)cc1,7.74%
13,Cc1c(C(=O)Nc2ccccc2C(=O)N2CCCC2)cccc1[N+](=O)[O-],9.76%
14,O=C(CCN1CCCCO1)N1CCCC(Nc2cccc(F)c2)C1 (centres unmarked),14%
15,Cc1nc(CN(C)C(=O)C2CCC(=O)N(CCc3cccc(F)c3)C2)cs1 (centres unmarked),-7.62%
16,Cc1ccc(NC(=O)C2CCCN(c3ncccn3)C2)cc1F (centres unmarked),-0.00042%
17,O=C(COc1cc(Cl)ccc1Cl)Nc1ccc2[nH]c(=O)[nH]c2c1,12.8%
18,Cc1ccc2c(CC(=O)NCC3(N4CCOCC4)CCCCC3)coc2c1C,-25.5%
19,Cc1ccc2c(c1)C1CN(C)CCC1N2S(=O)(=O)c1ccccc1 (centres unmarked),-32.4%
20,Cc1cccc(N2CCN(S(=O)(=O)c3cccs3)CC2)c1C,-15.8%
21,C/C(=N\NC(=O)c1cccc(S(=O)(=O)N2CCCC2)c1)c1ccc(C)cc1,-50.4%
22,COc1cc2c(cc1NC(=O)C(C)OC(=O)c1ccc(S(=O)(=O)Nc3ccccc3Cl)cc1)oc1ccccc12 (centres unmarked),21.8%
23,Cc1nn(CC(=O)NCc2ccccn2)c(C)c1[N+](=O)[O-],-10.9%
